# According to PubChem BioAssay (EPA / NIEHS):
# Calls of active or inactive are those of the source. How the source made its calls: active means hit-call score of the fitted dose curve at least 0.9, where 1 is the maximum; inactive means score below 0.9.
# What was measured:
# Details in all cases: mRNA level, 48 h; actives raise or lower the signal
# [1] = read-out: Insulin-like growth factor-binding protein 1 (IGFBP1), IGFBP1 (gene 3484); assay: LTEA_HepaRG_IGFBP1: Life Technologies and Expression Analysis (LTEA) Assay for Insulin-like growth factor-binding protein 1 (IGFBP1) using HepaRG (AID 2283508)
# Outline: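 Thawed HepaRG cells are plated for 48 h, switched to serum-free induction medium, then dosed in duplicate for another 48 h (100 uM top, half-log steps). Lysates in RLT go to qRT-PCR, and gain or loss of signal is fitted relative to vehicle.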
# [2] = read-out: Interleukin 6 (IL6), IL6 (gene 3569); assay: LTEA_HepaRG_IL6: Life Technologies and Expression Analysis (LTEA) Assay for Interleukin 6 (IL6) using HepaRG (AID 2283509)
# Outline: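 HepaRG cells exposed in duplicate for 48 h to eight half-log concentrations, top 100 uM, in 0.5% DMSO serum-free induction medium. mRNA measured by qRT-PCR, normalized to ACTB, GAPDH and POLR2A. Bidirectional fit versus DMSO.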
# [3] = read-out: Interleukin 6 Receptor (IL6R), IL6R (gene 3570); assay: LTEA_HepaRG_IL6R: Life Technologies and Expression Analysis (LTEA) Assay for Interleukin 6 Receptor (IL6R) using HepaRG (AID 2283510);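 on AC50: TaqMan qRT-PCR signal normalized to ACTB GAPDH and POLR2A housekeeping genes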
# Outline: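 Differentiated HepaRG cells, plated 48 h, then exposed in duplicate for 48 h in serum-free induction medium to 8 half-log concentrations (top 100 uM, 0.5% DMSO). IL6R mRNA measured by TaqMan qRT-PCR, normalized to ACTB/GAPDH/POLR2A; bidirectional fit vs DMSO.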
# [4] = read-out: Potassium channel subfamily K member 1 (KCNK1), KCNK1 (gene 3775); assay: LTEA_HepaRG_KCNK1: Life Technologies and Expression Analysis (LTEA) Assay for Potassium channel subfamily K member 1 (KCNK1) using HepaRG (AID 2283511)
# Outline: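 Differentiated HepaRG cells, 48 h exposure in serum-free induction medium with 0.5% DMSO; 8 concentrations, half-log from 100 uM, duplicate. KCNK1 mRNA by qRT-PCR, normalized to ACTB, GAPDH, POLR2A; bidirectional fit vs DMSO.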
# [5] = read-out: Keratin 19 (KRT19), KRT19 (gene 3880); assay: LTEA_HepaRG_KRT19: Life Technologies and Expression Analysis (LTEA) Assay for Keratin 19 (KRT19) using HepaRG (AID 2283512)
# Outline: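 KRT19 transcript levels, measured by Fluidigm qRT-PCR against three housekeeping genes, are fitted for gain or loss of signal relative to DMSO. Human HepaRG cells receive test chemicals (top 100 uM, half-log steps, 0.5% DMSO) for 48 hours.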
# [6] = read-out: JUN Transcription Factor, JUN (gene 3725); assay: LTEA_HepaRG_JUN: Life Technologies and Expression Analysis (LTEA) Assay for JUN Transcription Factor using HepaRG (AID 2283513)
# Outline: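 HepaRG cells, 48 h post-plating, exposed 48 h in serum-free induction medium to 8-point half-log series (top 100 uM, 0.5% DMSO), duplicate; mRNA by qRT-PCR (TaqMan, Fluidigm), normalized to ACTB/GAPDH/POLR2A; bidirectional fit vs DMSO.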
# [7] = read-out: Lipase C (LIPC), LIPC (gene 3990); assay: LTEA_HepaRG_LIPC: Life Technologies and Expression Analysis (LTEA) Assay for Lipase C (LIPC) using HepaRG (AID 2283514)
# Outline: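 HepaRG cells, 48 h after plating, treated in duplicate for 48 h in serum-free induction medium over 8 half-log concentrations from 100 uM, 0.5% DMSO. LIPC mRNA by TaqMan qRT-PCR normalized to ACTB/GAPDH/POLR2A; bidirectional fit versus DMSO.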
# [8] = read-out: Lipoprotein lipase (LPL), LPL (gene 4023); assay: LTEA_HepaRG_LPL: Life Technologies and Expression Analysis (LTEA) Assay for Lipoprotein lipase (LPL) using HepaRG (AID 2283515)
# Outline: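 Differentiated HepaRG cells, plated 48 h, then exposed 48 h in serum-free induction medium to 8 concentrations (top 100 uM, half-log steps) in 0.5% DMSO, duplicate. LPL mRNA measured by qRT-PCR, normalized to ACTB, GAPDH and POLR2A.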
# [9] = read-out: MicroRNA 122 (MIR122), gene 406906; assay: LTEA_HepaRG_MIR122: Life Technologies and Expression Analysis (LTEA) Assay for MicroRNA 122 (MIR122) using HepaRG (AID 2283516); further: the transcript read is the microRNA miR-122
# Outline: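 Differentiated human HepaRG cells in serum-free induction medium exposed 48 h to 8 half-log concentrations from 100 uM in 0.5% DMSO, duplicate. MIR122 quantified by Fluidigm TaqMan qRT-PCR, normalised to ACTB, GAPDH, POLR2A; fold change fitted bidirectionally versus DMSO.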
# [10] = read-out: matrix metalloproteinase-10 (MMP10), MMP10 (gene 4319); assay: LTEA_HepaRG_MMP10: Life Technologies and Expression Analysis (LTEA) Assay for matrix metalloproteinase-10 (MMP10) using HepaRG (AID 2283517)
# Outline: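 Differentiated HepaRG cells in serum-free induction medium exposed 48 h in duplicate to 8-point half-log series up to 100 uM in 0.5% DMSO. mRNA quantified by qRT-PCR, normalised to ACTB, GAPDH, POLR2A; bidirectional fit versus DMSO.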
# MYC, MYC (gene 4609) = assay: LTEA_HepaRG_MYC: Life Technologies and Expression Analysis (LTEA) Assay for MYC using HepaRG (AID 2283518)
# Outline: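 HepaRG, ~100,000 cells/well, collagen I; 48 h plating; serum-free induction medium; 48 h dosing, duplicate, 100 uM top, half-log, 0.5% DMSO; total RNA → qRT-PCR MYC; gain/loss fit vs DMSO.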
# [11] = read-out: matrix metalloproteinase-3 (MMP3), MMP3 (gene 4314); assay: LTEA_HepaRG_MMP3: Life Technologies and Expression Analysis (LTEA) Assay for matrix metalloproteinase-3 (MMP3) using HepaRG (AID 2283519)
# Outline: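 HepaRG cells (~100,000/well) in serum-free induction medium were dosed in duplicate for 48 h with an 8-point half-log series from 100 uM, 0.5% DMSO. MMP3 mRNA was quantified by Fluidigm TaqMan qRT-PCR, normalized to three housekeeping genes.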
# [12] = read-out: Paternally Expressed 10 (PEG10), PEG10 (gene 23089); assay: LTEA_HepaRG_PEG10: Life Technologies and Expression Analysis (LTEA) Assay for Paternally Expressed 10 (PEG10) using HepaRG (AID 2283520)
# Outline: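 Differentiated HepaRG cells exposed 48 h in serum-free induction medium to eight half-log concentrations topping at 100 uM, 0.5% DMSO, in duplicate. PEG10 mRNA quantified by TaqMan qRT-PCR, normalized to ACTB, GAPDH and POLR2A; bidirectional fit versus DMSO.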
# [13] = read-out: Protein phosphatase 2A (PPP2R4), PTPA (gene 5524); assay: LTEA_HepaRG_PPP2R4: Life Technologies and Expression Analysis (LTEA) Assay for Protein phosphatase 2A (PPP2R4) using HepaRG (AID 2283522)
# Outline: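 Differentiated human HepaRG cells in serum-free induction medium were exposed 48 h to 8 concentrations (top 100 µM, half-log steps, duplicate) in 0.5% DMSO. PPP2R4 mRNA was measured by TaqMan qRT-PCR, normalised to ACTB, GAPDH and POLR2A, and fitted bidirectionally versus DMSO.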
# [14] = read-out: Phosphatase and tensin (PTEN), PTEN (gene 5728); assay: LTEA_HepaRG_PTEN: Life Technologies and Expression Analysis (LTEA) Assay for Phosphatase and tensin (PTEN) using HepaRG (AID 2283523)
# Outline: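 HepaRG cells, 48 h after plating, exposed in duplicate for 48 h in serum-free induction medium to 8 half-log concentrations up to 100 uM (0.5% DMSO). PTEN mRNA by qRT-PCR, normalized to ACTB, GAPDH, POLR2A; bidirectional fit versus DMSO.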
# [15] = read-out: solute carrier (SLC22A1), SLC22A1 (gene 6580); assay: LTEA_HepaRG_SLC22A1: Life Technologies and Expression Analysis (LTEA) Assay for solute carrier (SLC22A1) using HepaRG (AID 2283524)
# Outline: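 Differentiated human HepaRG cells in serum-free induction medium, exposed 48 h in duplicate to 8-point half-log series from 100 µM top in 0.5% DMSO. SLC22A1 mRNA by TaqMan qRT-PCR normalized to ACTB, GAPDH, POLR2A; bidirectional fit versus DMSO.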
# [16] = read-out: Pyruvate Dehydrogenase Kinase 4 (PDK4), PDK4 (gene 5166); assay: LTEA_HepaRG_PDK4: Life Technologies and Expression Analysis (LTEA) Assay for Pyruvate Dehydrogenase Kinase 4 (PDK4) using HepaRG (AID 2283525)
# Outline: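 HepaRG cells plated 48 h, then switched to serum-free induction medium and exposed in duplicate for 48 h to 8 half-log concentrations from 100 uM in 0.5% DMSO. PDK4 mRNA measured by qRT-PCR, normalized to ACTB, GAPDH and POLR2A; bidirectional fit versus DMSO.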
# [17] = read-out: NAD(P)H dehydrogenase [quinone] 1 (NQO1), NQO1 (gene 1728); assay: LTEA_HepaRG_NQO1: Life Technologies and Expression Analysis (LTEA) Assay for NAD(P)H dehydrogenase [quinone] 1 (NQO1) using HepaRG (AID 2283526)
# Outline: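 Differentiated human HepaRG cells in serum-free induction medium, dosed in duplicate for 48 h at 8 half-log concentrations up to 100 uM in 0.5% DMSO. NQO1 mRNA by qRT-PCR normalized to ACTB, GAPDH, POLR2A; bidirectional fit versus DMSO baseline.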
# [18] = read-out: Nuclear factor erythroid 2-related factor 2 (Homo sapiens) (UniProt Q16236); assay: LTEA_HepaRG_NFE2L2: Life Technologies and Expression Analysis (LTEA) Assay for Nuclear factor erythroid 2-related factor 2 (NFE2L2) Transcription Factor using HepaRG (AID 2283527);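 further: TaqMan qRT-PCR transcript level normalised to ACTB GAPDH and POLR2A housekeeping genes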
# Outline: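 Differentiated human HepaRG cells, serum-free induction medium, exposed 48 h in duplicate to eight half-log concentrations up to 100 uM in 0.5% DMSO. NFE2L2 mRNA by Fluidigm TaqMan qRT-PCR, normalised to ACTB, GAPDH, POLR2A; bidirectional change versus DMSO.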
# Nuclear factor erythroid 2-related factor 2 (Homo sapiens), sequence (Q16236 whole entry, looked up): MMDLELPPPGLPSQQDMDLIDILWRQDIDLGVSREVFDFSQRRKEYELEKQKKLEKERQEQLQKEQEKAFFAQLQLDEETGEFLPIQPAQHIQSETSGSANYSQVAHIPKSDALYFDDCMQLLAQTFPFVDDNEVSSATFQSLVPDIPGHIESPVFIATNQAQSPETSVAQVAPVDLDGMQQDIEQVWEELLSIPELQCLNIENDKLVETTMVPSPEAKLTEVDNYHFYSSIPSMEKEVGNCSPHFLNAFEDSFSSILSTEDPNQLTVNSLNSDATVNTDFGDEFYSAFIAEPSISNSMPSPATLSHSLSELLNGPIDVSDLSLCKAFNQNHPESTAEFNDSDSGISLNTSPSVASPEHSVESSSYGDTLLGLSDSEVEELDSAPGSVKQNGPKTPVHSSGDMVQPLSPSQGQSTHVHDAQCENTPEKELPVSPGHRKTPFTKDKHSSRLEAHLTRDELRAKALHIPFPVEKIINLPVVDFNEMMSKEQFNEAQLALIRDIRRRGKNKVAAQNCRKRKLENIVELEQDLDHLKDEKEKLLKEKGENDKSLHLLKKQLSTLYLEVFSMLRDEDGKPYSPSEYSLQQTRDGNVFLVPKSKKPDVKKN
compound,measurement,setting,value
C#C[C@]1(O)CC[C@H]2[C@@H]3CCC4=CC(=O)CC[C@@H]4[C@H]3CC[C@@]21C,outcome,[1],inactive
same,outcome,[2],inactive
same,outcome,[3],inactive
same,outcome,[4],inactive
same,outcome,[5],inactive
same,outcome,[6],inactive
same,outcome,[7],inactive
same,outcome,[8],inactive
same,outcome,[9],inactive
same,outcome,[10],inactive
same,outcome,"MYC, MYC (gene 4609)",inactive
same,AC50,[11],7.81 µM (active)
same,AC50,[12],0.321 µM (active)
same,outcome,[13],inactive
same,outcome,[14],inactive
same,AC50,[15],32.1 µM (active)
same,outcome,[16],inactive
same,outcome,[17],inactive
same,outcome,[18],inactive
CCCCOCCO,outcome,[1],inactive
same,outcome,[2],inactive
same,outcome,[3],inactive
same,outcome,[4],inactive
same,outcome,[5],inactive
same,outcome,[6],inactive
same,outcome,[7],inactive
same,outcome,[8],inactive
same,outcome,[9],inactive
same,outcome,[10],inactive
same,outcome,"MYC, MYC (gene 4609)",inactive
same,outcome,[11],inactive
same,outcome,[12],inactive
same,outcome,[13],inactive
same,outcome,[14],inactive
same,outcome,[15],inactive
same,outcome,[16],inactive
same,outcome,[17],inactive
same,outcome,[18],inactive
OC1CCCCC1,outcome,[1],inactive
same,outcome,[2],inactive
same,outcome,[3],inactive
same,outcome,[4],inactive
same,outcome,[5],inactive
same,outcome,[6],inactive
same,outcome,[7],inactive
same,outcome,[8],inactive
same,outcome,[9],inactive
same,outcome,[10],inactive
same,outcome,"MYC, MYC (gene 4609)",inactive
same,outcome,[12],inactive
same,outcome,[13],inactive
same,outcome,[14],inactive
same,outcome,[15],inactive
same,outcome,[16],inactive
same,outcome,[17],inactive
same,outcome,[18],inactive
c1ccc2cc3c(ccc4ccccc43)cc2c1,AC50,[1],8.36 µM (active)
same,outcome,[2],inactive
same,AC50,[3],9.75 µM (active)
same,outcome,[4],inactive
same,AC50,[5],5.58 µM (active)
same,outcome,[6],inactive
same,AC50,[7],12.7 µM (active)
same,AC50,[8],7.72 µM (active)
same,AC50,[9],15 µM (active)
same,outcome,[10],inactive
same,AC50,"MYC, MYC (gene 4609)",13.4 µM (active)
same,AC50,[12],12.1 µM (active)
same,outcome,[13],inactive
same,outcome,[14],inactive
same,AC50,[15],18.6 µM (active)
same,AC50,[16],22.9 µM (active)
same,outcome,[17],inactive
same,outcome,[18],inactive
